Measurements as given in PubChem BioAssay AID624300 (Southern Research Specialized Biocontainment Screening …, 2012).
Screen size: about 2,400 compounds; about 360 (15%) were called active. Not all results are given here. Measured potencies and affinities stand elsewhere. Values without a mark were called inactive.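 Rule for the calls: active = viability falls under 70% at one or more tested concentrations, taken as toxicity; inactive = viability stays over 70% at every dose.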

Test: viability loss in HeLa cells – cytotoxicity control for MgcRacGAP inhibitor project, dose response (AID 624300);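 note: 100% = median of untreated control wells on the same plate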
Conditions: CellTiter-Glo luminescence, 24 h; series mostly up to 100 µM; viability: at the top concentration
In the case of `CCCCn1c(C)cc2cc(O)ccc21`, the “viability” value is reported as 101%. For `COc1ccc(N2CCN(C(=O)c3ccccc3N(C)S(=O)(=O)c3ccccc3)CC2)cc1`, the “viability” value was 97.8%. In the case of `COc1cc(CNCc2cc(OC)c(OC)c(OC)c2)cc(OC)c1`, the “viability” value is reported as 96.5%. With `COc1cc2c(cc1NCc1ccc3c(c1)OCO3)oc1ccccc12` the “viability” value was 81%. With `CCc1cc(/C(Cc2cscn2)=N\O)c(O)cc1O` the “viability” value was 95.1%. In the case of `CCN(CC)c1ccc(NC(=O)COC(=O)CCc2cc(OC)c(OC)c(OC)c2)cc1`, the “viability” value is reported as 104%. In the case of `O=C(CN1CCN(C/C=C/c2ccccc2)CC1)Nc1ccccc1C(=O)NC1CC1`, the “viability” value is reported as 95.7%. For `COc1cc(CNCc2ccccc2C(F)(F)F)cc(OC)c1`, the “viability” value was 96.3%. With `CCn1c2ccccc2c2cc(N)ccc21` the “viability” value was 91.2%. With `COc1ccccc1CNCC(=O)NCc1ccc(C)cc1` the “viability” value was 99.6%. For `CCn1c2ccccc2c2cc(NC(=O)CNC)ccc21`, the “viability” value was 101%. For `COc1ccc(/C=N\NC(=O)c2ccc(=O)[nH]n2)cc1O`, the “viability” value was 106%. With `O=C(c1cccc(F)c1)N1CCN(C2CCCCC2)CC1` the “viability” value was 103%. For `CN(C)CCCNc1ncnc2sc(-c3ccccc3)cc12`, the “viability” value was 91.6%. With `Cc1cc(C)c(OCCCCN2CCC(C)CC2)c(Br)c1` the “viability” value was 89.6%. With `O=C(CN1CCN(c2ccc(O)cc2)CC1)NC(=O)NCc1ccco1` the “viability” value was 98.2%. In the case of `COc1cc(/C=N\NC(=O)CNC(=O)C2COc3ccccc3O2)ccc1O` (centres undefined), the “viability” value is reported as 109%. With `Oc1ccc(C2=Nn3c(nnc3-c3ccco3)SC2)cc1O` the “viability” value was 85.5%. For `CCN(CC)c1ccc(NC(=O)COC(=O)CCC(=O)c2cccs2)cc1`, the “viability” value was 106%. In the case of `O=C(Cc1coc2cc(O)ccc12)NNC(=O)c1cccs1`, the “viability” value is reported as 108%. In the case of `CN(C)c1ccc(C(=O)NC2(N3CCC3=O)CCCC2)cc1`, the “viability” value is reported as 94%. For `Cc1ccc(Nc2c(-c3ccco3)nc3ccccn23)cc1`, the “viability” value was 96.7%. In the case of `Cc1ccn2c(NC3CCCC3)c(-c3ccncc3)nc2c1`, the “viability” value is reported as 84.7%. In the case of `O=CNc1ccc2c(c1)Cc1cccc(NC=O)c1-2`, the “viability” value is reported as 84.9%. With `O=C(CNCc1ccco1)Nc1ccc(Oc2ccccc2)cc1` the “viability” value was 89.1%. With `Cc1ccccc1OCCn1c(=S)[nH]c2c(N)ncnc21` the “viability” value was 104%. In the case of `CC1CC(C)CN(CC(=O)NC(c2ccccc2)c2ccccc2)C1` (centres undefined), the “viability” value is reported as 88.4%. For `Cc1c(-c2ccccc2)sc(N)c1C(=O)N1CCOCC1`, the “viability” value was 103%. In the case of `CCN(CC)c1ccc(NC(=O)C2=CC=CN3CCS(=O)(=O)N=C23)cc1`, the “viability” value is reported as 109%. In the case of `CCOc1cc(/C=C2\N=C3CCCCCN3C2=O)ccc1O`, the “viability” value is reported as 101%. For `CCOC(=O)C1=C(O)/C(=C\c2ccc(O)c(OCC)c2)N=C1C`, the “viability” value was 99.8%. In the case of `COc1ccccc1N1CCN(CC(=O)NCC2CCCO2)CC1` (centres undefined), the “viability” value is reported as 102%. With `Cc1cc(C)nc(SCC(=O)c2ccc(O)c(O)c2)n1` the “viability” value was 88.8%. In the case of `O=C(CSc1nnnn1-c1ccc(F)cc1)c1ccc(O)c(O)c1`, the “viability” value is reported as 105%. With `COc1cc(/C=N/NC(=O)c2ccc(N3CCCC3=O)cc2)ccc1O` the “viability” value was 112%. In the case of `COc1cccc2cc(C(=O)Oc3ccc(NC(C)=O)cc3)c(=O)oc12`, the “viability” value is reported as 109%. For `Cc1ccc(C)c(OCC(O)CN2CCC(C)CC2)c1C` (centres undefined), the “viability” value was 93.9%. In the case of `O=S(=O)(c1ccc2ccccc2c1)N1CCN(c2ccc(O)cc2)CC1`, the “viability” value is reported as 109%. For `Cc1ccc(S(=O)(=O)N2CCN(C(=O)CN3CCN(c4ccc(O)cc4)CC3)CC2)cc1`, the “viability” value was 107%. For `COc1cc(C(=O)N/N=C/c2cn(Cc3ccccc3)c3ccccc23)ccc1O`, the “viability” value was 102%. For `O=C1CCCC(O)=C1C=Nc1ccc(O)cc1`, the “viability” value was 98%. In the case of `COc1cc(/C=N/N=C2\CC3CCC2(C)C3(C)C)ccc1O` (centres undefined), the “viability” value is reported as 96.9%. With `O=C(C[n+]1ccccc1)N/N=C/c1ccc(O)cc1` the “viability” value was 98.7%. With `CCN(CC)c1ccc(/C=N/NC(=O)c2cc3ccccc3[nH]2)cc1` the “viability” value was 100%. For `COc1ccc(C)cc1NC(=O)C(NCC(O)c1ccccc1)c1ccccc1` (centres undefined), the “viability” value was 90.1%. For `CCc1nc(Nc2ccc(N3CCN(C(C)=O)CC3)cc2)c2oc3ccccc3c2n1`, the “viability” value was 102%. In the case of `CC(=O)N1CCN(c2ccc(NCc3ccccc3)cc2)CC1`, the “viability” value is reported as 100%. In the case of `COc1cc(/C=C/C(=O)OCC(=O)c2ccc(OC(F)F)cc2)ccc1O`, the “viability” value is reported as 94.6%. With `CCN(CC)c1ccc(NC(=O)c2ccc3c(c2)OCO3)cc1` the “viability” value was 102%. In the case of `CCN(CC)c1ccc(NC(=O)c2ccc(S(=O)(=O)N3CCOCC3)cc2)cc1`, the “viability” value is reported as 95.2%. For `C/C=C(\C)CN1CCN(c2ccc(C)cc2)CC1`, the “viability” value was 95.2%. For `COc1cc(/C=C(\C#N)C(=O)c2c[nH]c3ccccc23)cc(OC)c1O`, the “viability” value was 98.6%. With `CN1C=CC=C/C1=C(\C#N)c1nc2ccccc2[nH]1` the “viability” value was 102%. For `COc1cc(/C=C(\C#N)C(=O)Nc2ccc3c(c2)OCCO3)ccc1O`, the “viability” value was 110%. With `N#C/C(=C/c1ccc(N2CCOCC2)o1)c1nc2ccccc2[nH]1` the “viability” value was 98.4%. For `N#C/C(=C\c1ccc(N2CCOCC2)o1)c1nc2ccccc2[nH]1`, the “viability” value was 94.4%. In the case of `COc1ccccc1N1CCN(/N=C/c2cc(OC)c(O)c(OC)c2)CC1`, the “viability” value is reported as 98.3%. In the case of `COc1ccc(CN2CCN(Cc3ccccc3F)CC2)cc1OC`, the “viability” value is reported as 94%. With `CN(c1ccccc1)S(=O)(=O)c1cccc(C(=O)NCCc2ccc(O)c(O)c2)c1` the “viability” value was 93.7%. In the case of `COc1cccc(OC)c1C(=O)N1CCN(Cc2ccc3c(c2)OCO3)CC1`, the “viability” value is reported as 96.2%. In the case of `COc1cc(/C=C/C(=O)OCC(=O)N(C)Cc2ccccc2)ccc1O`, the “viability” value is reported as 90%. With `Cc1ccc(C2=NN=C(NC(=O)CSc3nncn3C)SC2)cc1` the “viability” value was 86.7%. With `COc1cc(/C=N/NC(=O)CC2C(=O)NN=C2C)ccc1O` (centres undefined) the “viability” value was 98.4%. In the case of `CCN(CC)c1ccc(NC(=O)CN2C(=O)NC3(CCc4ccccc43)C2=O)cc1` (centres undefined), the “viability” value is reported as 108%. For `Nc1ccc(C(=O)c2ccc3c(c2)OCCO3)cc1N`, the “viability” value was 105%. For `COc1cc(-c2nc3ccccc3s2)ccc1O`, the “viability” value was 92.2%. In the case of `Cc1ccc(S(=O)(=O)Nc2nsc(N)n2)cc1`, the “viability” value is reported as 99.2%. With `Oc1ccc(Cc2ccccc2Cl)c(O)c1` the “viability” value was 89%. In the case of `CCOc1cc(/C=N/NC(=O)C(C)Sc2ccccn2)ccc1O` (centres undefined), the “viability” value is reported as 114%. With `COc1cc(/C=N\Nc2cc(=O)n(C)c(=O)n2C)ccc1O` the “viability” value was 93%. In the case of `COc1cc(/C=C/C(=O)OCC(=O)N(CC(C)C)c2c(N)n(Cc3ccccc3)c(=O)[nH]c2=O)ccc1O`, the “viability” value is reported as 83.7%. With `COc1ccc(Nc2ccccc2)c(C)c1` the “viability” value was 93%. In the case of `O=[N+]([O-])c1cc([N+](=O)[O-])c2nonc2c1Nc1ccccc1O`, the “viability” value is reported as 91.2%. In the case of `Cc1cc(C)c(C)c(S(=O)(=O)N2CCN(c3ccc(O)cc3)CC2)c1C`, the “viability” value is reported as 111%.
